What all share (experiment): DAPPL (digital affinity profiling via proximity ligation, sequencing); 10 mM Tris-HCl pH 7.5, 50 mM NaCl, 1 mM DTT, 4% glycerol, room temperature, 30 min; GST-TFs on glutathione beads, 16-mer random dsDNA library, 0.1% formaldehyde crosslink after washing; high values mean tight binding
One experiment deals with T1, FEV (Homo sapiens, UniProt Q99581 1-238).
T1 sequence: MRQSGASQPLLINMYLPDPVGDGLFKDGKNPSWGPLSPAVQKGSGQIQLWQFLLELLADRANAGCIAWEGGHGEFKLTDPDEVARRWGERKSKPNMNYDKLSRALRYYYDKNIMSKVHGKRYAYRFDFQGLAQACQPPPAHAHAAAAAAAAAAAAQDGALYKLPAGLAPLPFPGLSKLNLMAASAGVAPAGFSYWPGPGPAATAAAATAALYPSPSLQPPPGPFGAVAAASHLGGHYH
Conditions: protein: recombinant; tags: N-terminal GST; dsDNA, one strand shown. Summed up: (§1)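 Binding signal is given per hexamer as its read frequency for a factor divided by its frequency in the tag-only sample. GST-fused human transcription factors were expressed in yeast, captured on glutathione beads, barcoded with DNA and pooled with that sample, then incubated with 200 nmole of a 16-mer random double-stranded DNA library in Tris/NaCl/DTT/glycerol buffer for 30 min at room temperature. The pools were then washed, crosslinked, proximity-ligated, amplified by PCR and sequenced on an Illumina NextSeq500.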

In the next experiment the target is ETV5 (Homo sapiens, UniProt P41161 1-510). The settings on record: protein: recombinant; tags: N-terminal GST; dsDNA, one strand shown. The method in brief: as §1
Sequence of ETV5 (P41161 whole entry): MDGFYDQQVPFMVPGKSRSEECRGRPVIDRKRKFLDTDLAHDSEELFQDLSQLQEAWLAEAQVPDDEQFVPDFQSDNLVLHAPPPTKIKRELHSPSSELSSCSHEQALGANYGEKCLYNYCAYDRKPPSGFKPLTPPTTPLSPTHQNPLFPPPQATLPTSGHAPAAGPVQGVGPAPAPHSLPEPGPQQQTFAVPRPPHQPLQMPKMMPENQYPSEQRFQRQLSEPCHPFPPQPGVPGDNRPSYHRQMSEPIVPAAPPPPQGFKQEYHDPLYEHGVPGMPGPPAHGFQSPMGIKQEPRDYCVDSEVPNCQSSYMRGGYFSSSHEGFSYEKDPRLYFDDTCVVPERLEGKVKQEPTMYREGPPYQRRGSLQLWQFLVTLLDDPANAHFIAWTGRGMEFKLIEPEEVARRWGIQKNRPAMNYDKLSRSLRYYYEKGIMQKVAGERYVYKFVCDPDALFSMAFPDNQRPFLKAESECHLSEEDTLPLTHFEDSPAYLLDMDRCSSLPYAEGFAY
Another experiment addresses HSF1 (Homo sapiens, UniProt Q00613 1-529). The settings on record: protein: recombinant; tags: N-terminal GST; chain copies: 3; dsDNA, one strand shown. The method in brief:
as §1

Another experiment deals with T2, SPIC (Homo sapiens, UniProt Q8N5J4 1-248).
T2 sequence: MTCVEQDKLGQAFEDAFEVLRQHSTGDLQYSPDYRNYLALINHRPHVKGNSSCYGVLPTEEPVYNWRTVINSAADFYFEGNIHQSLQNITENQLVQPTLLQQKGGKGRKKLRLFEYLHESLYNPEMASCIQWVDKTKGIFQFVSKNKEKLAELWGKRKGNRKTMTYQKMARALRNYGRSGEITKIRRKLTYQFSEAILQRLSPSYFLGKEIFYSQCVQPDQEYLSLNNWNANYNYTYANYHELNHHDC
The settings on record: protein: recombinant; tags: N-terminal GST; dsDNA, one strand shown. The method in brief:
as §1

For the next experiment, the target named is ELF4 (Homo sapiens, UniProt Q99607 1-663). The settings on record: protein: recombinant; tags: N-terminal GST; dsDNA, one strand shown. The method in brief:
as §1

Another experiment has as its target T3, ELK4 (Homo sapiens, UniProt P28324-2 1-405).
T3 sequence: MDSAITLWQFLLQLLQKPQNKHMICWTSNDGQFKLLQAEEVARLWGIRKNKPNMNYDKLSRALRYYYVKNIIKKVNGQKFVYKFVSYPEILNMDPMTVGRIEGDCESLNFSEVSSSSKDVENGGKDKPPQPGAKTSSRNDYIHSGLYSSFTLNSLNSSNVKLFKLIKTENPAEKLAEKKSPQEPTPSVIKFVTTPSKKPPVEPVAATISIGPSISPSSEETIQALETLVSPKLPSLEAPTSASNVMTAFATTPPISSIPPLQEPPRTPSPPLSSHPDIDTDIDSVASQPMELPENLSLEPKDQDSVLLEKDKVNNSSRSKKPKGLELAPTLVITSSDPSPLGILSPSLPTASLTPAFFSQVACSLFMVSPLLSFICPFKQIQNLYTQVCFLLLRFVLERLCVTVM
The settings on record: protein: recombinant; tags: N-terminal GST; dsDNA, one strand shown. Summed up: as §1

The target in a further experiment is T4, ETV2 (Homo sapiens, UniProt O00321 1-342).
T4 sequence: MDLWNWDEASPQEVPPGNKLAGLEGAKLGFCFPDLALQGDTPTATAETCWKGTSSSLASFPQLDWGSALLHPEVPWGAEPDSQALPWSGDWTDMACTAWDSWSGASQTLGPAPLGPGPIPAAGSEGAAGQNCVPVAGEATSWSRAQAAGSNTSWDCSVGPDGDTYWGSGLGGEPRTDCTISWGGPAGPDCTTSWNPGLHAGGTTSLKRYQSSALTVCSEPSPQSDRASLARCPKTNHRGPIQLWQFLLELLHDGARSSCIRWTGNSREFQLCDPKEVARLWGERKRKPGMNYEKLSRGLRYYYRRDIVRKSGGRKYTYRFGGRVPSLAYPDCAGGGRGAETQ
The settings on record: protein: recombinant; tags: N-terminal GST; dsDNA, one strand shown. Summed up: as §1

A further experiment deals with T5, ELF3 (Homo sapiens, UniProt P78545 1-371).
T5 sequence: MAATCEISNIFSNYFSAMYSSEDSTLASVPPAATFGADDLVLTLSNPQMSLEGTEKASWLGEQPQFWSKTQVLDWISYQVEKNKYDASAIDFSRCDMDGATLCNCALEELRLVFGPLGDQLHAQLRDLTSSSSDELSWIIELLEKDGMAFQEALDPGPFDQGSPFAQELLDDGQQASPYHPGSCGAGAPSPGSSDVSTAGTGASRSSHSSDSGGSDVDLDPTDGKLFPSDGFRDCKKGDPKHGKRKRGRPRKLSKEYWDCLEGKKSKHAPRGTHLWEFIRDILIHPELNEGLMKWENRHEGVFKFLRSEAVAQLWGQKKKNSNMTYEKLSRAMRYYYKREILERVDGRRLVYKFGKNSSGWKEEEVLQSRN
Conditions: protein: recombinant; tags: N-terminal GST; dsDNA, one strand shown. The method in brief:
as §1

The target of another experiment is CRX (Homo sapiens, UniProt O43186 1-299). Conditions: protein: recombinant; tags: N-terminal GST; dsDNA, one strand shown. Summed up:
as §1

A further experiment concerns the target ETV1 (Homo sapiens, UniProt P50549 1-477). The settings on record: protein: recombinant; tags: N-terminal GST; dsDNA, one strand shown. Summed up: as §1
Another experiment has as its target T6, ERF (Homo sapiens, UniProt P50548 1-548).
T6 sequence: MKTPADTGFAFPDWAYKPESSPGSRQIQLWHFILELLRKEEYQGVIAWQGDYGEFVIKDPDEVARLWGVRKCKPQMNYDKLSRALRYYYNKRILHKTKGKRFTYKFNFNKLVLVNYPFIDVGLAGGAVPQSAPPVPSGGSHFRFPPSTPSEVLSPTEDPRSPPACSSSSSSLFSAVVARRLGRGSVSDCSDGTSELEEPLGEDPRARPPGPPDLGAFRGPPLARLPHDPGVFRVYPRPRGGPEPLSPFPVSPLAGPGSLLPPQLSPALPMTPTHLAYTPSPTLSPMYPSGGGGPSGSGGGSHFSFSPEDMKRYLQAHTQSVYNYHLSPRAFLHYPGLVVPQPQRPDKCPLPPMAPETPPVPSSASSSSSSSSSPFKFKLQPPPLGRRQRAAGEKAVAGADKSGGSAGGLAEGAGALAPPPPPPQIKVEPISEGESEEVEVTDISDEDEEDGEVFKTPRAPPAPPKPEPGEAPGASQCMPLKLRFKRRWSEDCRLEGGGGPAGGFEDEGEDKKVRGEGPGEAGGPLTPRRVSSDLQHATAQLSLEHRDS
The settings on record: protein: recombinant; tags: N-terminal GST; dsDNA, one strand shown. The method in brief: as §1

In another experiment the target is T7, ETV3L (Homo sapiens, UniProt Q6ZN32 1-361).
T7 sequence: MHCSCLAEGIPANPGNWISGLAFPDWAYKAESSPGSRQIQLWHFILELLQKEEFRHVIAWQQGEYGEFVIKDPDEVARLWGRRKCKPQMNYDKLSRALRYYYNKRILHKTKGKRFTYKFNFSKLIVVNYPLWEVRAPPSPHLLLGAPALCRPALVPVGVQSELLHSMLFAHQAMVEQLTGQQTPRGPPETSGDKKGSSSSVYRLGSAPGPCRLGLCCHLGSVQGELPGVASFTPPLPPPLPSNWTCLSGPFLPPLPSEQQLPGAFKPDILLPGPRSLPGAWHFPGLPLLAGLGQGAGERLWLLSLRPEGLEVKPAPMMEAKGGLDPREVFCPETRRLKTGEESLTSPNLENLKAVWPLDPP
Conditions: protein: recombinant; tags: N-terminal GST; dsDNA, one strand shown. The method in brief:
as §1

In another experiment the target is T8, ETS2 (Homo sapiens, UniProt P15036 1-469).
T8 sequence: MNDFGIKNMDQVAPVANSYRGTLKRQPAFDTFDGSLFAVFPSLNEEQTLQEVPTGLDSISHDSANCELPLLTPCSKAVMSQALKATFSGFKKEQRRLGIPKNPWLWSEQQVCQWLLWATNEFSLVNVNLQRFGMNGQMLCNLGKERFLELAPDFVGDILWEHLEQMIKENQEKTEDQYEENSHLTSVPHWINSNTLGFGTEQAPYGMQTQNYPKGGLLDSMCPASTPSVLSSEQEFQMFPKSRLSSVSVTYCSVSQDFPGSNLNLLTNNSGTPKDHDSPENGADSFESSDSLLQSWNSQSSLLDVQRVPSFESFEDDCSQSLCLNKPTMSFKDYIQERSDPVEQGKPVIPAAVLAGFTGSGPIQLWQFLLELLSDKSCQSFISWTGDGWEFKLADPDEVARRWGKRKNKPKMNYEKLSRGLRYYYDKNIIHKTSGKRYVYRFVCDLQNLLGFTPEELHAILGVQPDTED
The settings on record: protein: recombinant; tags: N-terminal GST; dsDNA, one strand shown. The method in brief:
as §1

For the next experiment, the target named is T9, SPDEF (Homo sapiens, UniProt O95238 1-335).
T9 sequence: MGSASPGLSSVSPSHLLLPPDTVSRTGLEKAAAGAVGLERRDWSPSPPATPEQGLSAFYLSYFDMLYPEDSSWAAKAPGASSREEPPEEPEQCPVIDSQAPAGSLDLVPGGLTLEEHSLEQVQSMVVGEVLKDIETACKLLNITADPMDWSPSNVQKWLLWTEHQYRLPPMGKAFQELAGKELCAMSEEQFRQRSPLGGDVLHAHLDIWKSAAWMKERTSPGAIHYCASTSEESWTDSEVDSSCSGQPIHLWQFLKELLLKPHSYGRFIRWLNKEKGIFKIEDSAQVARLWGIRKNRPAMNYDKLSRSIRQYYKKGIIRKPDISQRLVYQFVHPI
The settings on record: protein: recombinant; tags: N-terminal GST; dsDNA, one strand shown. The method in brief:
as §1

Another experiment concerns the target T10, ETV7 (Homo sapiens, UniProt Q9Y603 1-341).
T10 sequence: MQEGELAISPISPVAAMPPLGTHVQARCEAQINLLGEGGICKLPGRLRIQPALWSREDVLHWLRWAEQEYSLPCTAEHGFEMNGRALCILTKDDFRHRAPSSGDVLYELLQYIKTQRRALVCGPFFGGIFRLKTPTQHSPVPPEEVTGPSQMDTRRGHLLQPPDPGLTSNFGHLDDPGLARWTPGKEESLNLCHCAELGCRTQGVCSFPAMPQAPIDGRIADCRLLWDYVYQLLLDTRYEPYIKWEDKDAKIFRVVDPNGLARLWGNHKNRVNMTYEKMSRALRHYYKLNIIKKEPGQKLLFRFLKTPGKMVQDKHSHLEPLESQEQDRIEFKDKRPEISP
The settings on record: protein: recombinant; tags: N-terminal GST; dsDNA, one strand shown. Summed up: as §1

The target in another experiment is T11, ELF5 (Homo sapiens, UniProt Q9UKW6-2 1-255).
T11 sequence: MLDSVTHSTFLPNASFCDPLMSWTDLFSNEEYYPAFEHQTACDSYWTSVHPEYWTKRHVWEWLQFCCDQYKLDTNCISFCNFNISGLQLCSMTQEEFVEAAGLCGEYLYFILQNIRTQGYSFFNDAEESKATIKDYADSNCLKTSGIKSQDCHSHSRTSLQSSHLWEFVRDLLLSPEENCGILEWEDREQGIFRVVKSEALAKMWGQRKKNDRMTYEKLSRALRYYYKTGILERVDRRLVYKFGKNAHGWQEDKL
The settings on record: protein: recombinant; tags: N-terminal GST; dsDNA, one strand shown. Summed up: as §1

Another experiment addresses T12, ETV3 (Homo sapiens, UniProt P41162-2 1-143).
T12 sequence: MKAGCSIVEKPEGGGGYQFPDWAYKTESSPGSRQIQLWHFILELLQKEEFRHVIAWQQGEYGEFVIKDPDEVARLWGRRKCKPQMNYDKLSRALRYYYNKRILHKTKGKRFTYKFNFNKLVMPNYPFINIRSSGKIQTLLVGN
Conditions: protein: recombinant; tags: N-terminal GST; dsDNA, one strand shown. Summed up: as §1

The target in a further experiment is ETV6 (Homo sapiens, UniProt P41212 1-452). The settings on record: protein: recombinant; tags: N-terminal GST; dsDNA, one strand shown. Summed up: as §1
Sequence of ETV6 (P41212 whole entry): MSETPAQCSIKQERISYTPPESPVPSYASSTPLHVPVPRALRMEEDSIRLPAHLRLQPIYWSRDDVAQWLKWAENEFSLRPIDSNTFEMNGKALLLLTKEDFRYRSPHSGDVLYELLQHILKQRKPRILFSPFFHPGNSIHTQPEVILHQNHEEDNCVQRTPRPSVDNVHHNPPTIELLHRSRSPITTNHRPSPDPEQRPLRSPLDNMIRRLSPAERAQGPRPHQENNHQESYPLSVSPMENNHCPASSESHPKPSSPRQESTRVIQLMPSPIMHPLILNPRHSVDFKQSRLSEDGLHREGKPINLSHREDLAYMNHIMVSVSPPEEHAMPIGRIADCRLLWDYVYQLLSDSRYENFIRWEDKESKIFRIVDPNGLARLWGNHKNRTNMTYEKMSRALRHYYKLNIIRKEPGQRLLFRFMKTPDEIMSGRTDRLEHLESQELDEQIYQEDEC

Sequence of ETV1 (P50549 whole entry): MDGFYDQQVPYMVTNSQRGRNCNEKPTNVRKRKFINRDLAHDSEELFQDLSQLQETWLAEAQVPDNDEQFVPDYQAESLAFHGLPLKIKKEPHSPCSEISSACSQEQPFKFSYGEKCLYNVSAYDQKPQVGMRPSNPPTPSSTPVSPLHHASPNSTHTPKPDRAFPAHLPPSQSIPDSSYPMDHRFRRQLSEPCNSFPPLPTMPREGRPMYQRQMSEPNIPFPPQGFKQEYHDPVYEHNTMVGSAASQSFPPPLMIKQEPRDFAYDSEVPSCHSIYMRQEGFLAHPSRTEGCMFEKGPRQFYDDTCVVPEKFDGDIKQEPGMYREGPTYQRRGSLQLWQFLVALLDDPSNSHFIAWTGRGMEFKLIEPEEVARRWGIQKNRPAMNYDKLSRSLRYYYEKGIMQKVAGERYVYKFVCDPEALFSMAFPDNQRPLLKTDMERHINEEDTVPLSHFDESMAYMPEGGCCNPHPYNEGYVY
Sequence of CRX (O43186 whole entry): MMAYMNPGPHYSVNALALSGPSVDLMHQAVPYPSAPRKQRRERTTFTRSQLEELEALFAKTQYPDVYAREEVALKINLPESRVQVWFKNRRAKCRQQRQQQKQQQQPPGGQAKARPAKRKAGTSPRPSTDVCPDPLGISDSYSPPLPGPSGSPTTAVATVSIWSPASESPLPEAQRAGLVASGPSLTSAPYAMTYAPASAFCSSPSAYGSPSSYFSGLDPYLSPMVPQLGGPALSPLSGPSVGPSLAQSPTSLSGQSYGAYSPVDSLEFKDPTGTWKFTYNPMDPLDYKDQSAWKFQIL
Sequence of HSF1 (Q00613 whole entry): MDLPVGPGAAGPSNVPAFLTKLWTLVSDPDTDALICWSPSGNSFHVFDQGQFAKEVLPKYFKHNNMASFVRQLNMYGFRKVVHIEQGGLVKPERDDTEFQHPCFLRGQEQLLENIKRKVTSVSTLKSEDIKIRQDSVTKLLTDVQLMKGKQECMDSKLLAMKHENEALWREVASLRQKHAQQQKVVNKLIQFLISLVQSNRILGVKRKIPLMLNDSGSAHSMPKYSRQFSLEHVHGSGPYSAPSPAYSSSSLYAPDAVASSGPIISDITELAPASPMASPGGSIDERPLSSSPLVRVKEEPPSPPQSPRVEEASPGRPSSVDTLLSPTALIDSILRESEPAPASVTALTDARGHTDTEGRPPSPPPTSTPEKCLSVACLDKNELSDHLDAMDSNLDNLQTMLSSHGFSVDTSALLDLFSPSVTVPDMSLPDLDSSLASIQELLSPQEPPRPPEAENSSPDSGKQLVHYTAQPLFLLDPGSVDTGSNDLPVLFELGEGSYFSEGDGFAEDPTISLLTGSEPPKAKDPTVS
Sequence of ELF4 (Q99607 whole entry): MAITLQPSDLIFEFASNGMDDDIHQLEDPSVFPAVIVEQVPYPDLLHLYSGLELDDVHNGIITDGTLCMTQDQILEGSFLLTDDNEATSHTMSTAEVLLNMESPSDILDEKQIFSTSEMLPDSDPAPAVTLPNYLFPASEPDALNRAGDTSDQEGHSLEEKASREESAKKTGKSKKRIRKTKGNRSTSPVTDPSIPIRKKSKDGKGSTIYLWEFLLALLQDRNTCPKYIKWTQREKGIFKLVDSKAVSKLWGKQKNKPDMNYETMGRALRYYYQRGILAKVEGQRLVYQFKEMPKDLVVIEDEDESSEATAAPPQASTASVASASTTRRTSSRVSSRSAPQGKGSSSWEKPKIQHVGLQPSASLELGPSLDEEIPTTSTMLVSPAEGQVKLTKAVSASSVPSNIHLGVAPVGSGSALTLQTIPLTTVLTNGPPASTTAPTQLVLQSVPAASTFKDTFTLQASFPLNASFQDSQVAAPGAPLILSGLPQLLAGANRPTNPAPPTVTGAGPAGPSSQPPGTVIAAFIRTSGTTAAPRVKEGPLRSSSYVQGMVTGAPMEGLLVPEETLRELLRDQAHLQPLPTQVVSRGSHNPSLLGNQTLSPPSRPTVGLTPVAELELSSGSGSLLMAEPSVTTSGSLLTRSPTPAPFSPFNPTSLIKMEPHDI

Take CCTCCC: the binding signal in the experiment with FEV was 1.59 fold enrichment (6-mer frequency, TF over GST control); with ETV5, 1.55 fold enrichment (6-mer frequency, TF over GST control); with HSF1, 1.12 fold enrichment (6-mer frequency, TF over GST control); with SPIC, 1.65 fold enrichment (6-mer frequency, TF over GST control); with ELF4, 1.66 fold enrichment (6-mer frequency, TF over GST control); in the experiment with ELK4, 1.3 fold enrichment (6-mer frequency, TF over GST control). Further, the binding signal is 1.71 fold enrichment (6-mer frequency, TF over GST control) with ETV2; 1.36 fold enrichment (6-mer frequency, TF over GST control) with ELF3; 1.21 fold enrichment (6-mer frequency, TF over GST control) with CRX; 1.36 fold enrichment (6-mer frequency, TF over GST control) with ETV1; 1.59 fold enrichment (6-mer frequency, TF over GST control) with ERF; 1.49 fold enrichment (6-mer frequency, TF over GST control) with ETV3L. Moreover, the binding signal with ETS2 was 1.58 fold enrichment (6-mer frequency, TF over GST control); with SPDEF, 1.38 fold enrichment (6-mer frequency, TF over GST control); in the experiment with ETV7, 1.44 fold enrichment (6-mer frequency, TF over GST control); with ELF5, 1.49 fold enrichment (6-mer frequency, TF over GST control); with ETV3 it was 1.43 fold enrichment (6-mer frequency, TF over GST control); with ETV6, 1.44 fold enrichment (6-mer frequency, TF over GST control).
